Like-named read-outs stand apart in the source and are kept apart here.
What was measured:
SYK = conditions: read-out: apparent Kd, n = 1
TNK2 = conditions: read-out: apparent Kd, n = 1
[1] = compound concentrations:100 nM and 1000 nM (sheet 'Lestaurtinib' of Supplementary Table 1),run:Lestaurtinib_02748_R1,Plate:MR024
[2] = compound concentrations:100 nM and 1000 nM (sheet 'Lestaurtinib' of Supplementary Table 1),run:Lestaurtinib_02752_R1,Plate:MR025
[3] = compound concentrations:100 nM and 1000 nM (sheet 'Lestaurtinib' of Supplementary Table 1),run:Lestaurtinib_02752_R2,Plate:MR025
[4] = compound concentrations:100 nM and 1000 nM (sheet 'Lestaurtinib' of Supplementary Table 1),run:Lestaurtinib_02765_R2,Plate:MR026
[5] = compound concentrations:100 nM and 1000 nM (sheet 'Lestaurtinib' of Supplementary Table 1),run:Lestaurtinib_02765_R3,Plate:MR026
[6] = compound concentrations:100 nM and 1000 nM (sheet 'Lestaurtinib' of Supplementary Table 1),run:Lestaurtinib_02766_R1,Plate:MR027
[7] = compound concentrations:100 nM and 1000 nM (sheet 'Lestaurtinib' of Supplementary Table 1),run:Lestaurtinib_02766_R3,Plate:MR027
[8] = compound concentrations:100 nM and 1000 nM (sheet 'Lestaurtinib' of Supplementary Table 1),run:Lestaurtinib_02768_R1,Plate:MR028
[9] = compound concentrations:100 nM and 1000 nM (sheet 'Lestaurtinib' of Supplementary Table 1),run:Lestaurtinib_02768_R2,Plate:MR028
[10] = compound concentrations:100 nM and 1000 nM (sheet 'Lestaurtinib' of Supplementary Table 1),run:Lestaurtinib_02795_R1,Plate:MR022
[11] = compound concentrations:100 nM and 1000 nM (sheet 'Lestaurtinib' of Supplementary Table 1),run:Lestaurtinib_02795_R3,Plate:MR022
[12] = compound concentrations:100 nM and 1000 nM (sheet 'Lestaurtinib' of Supplementary Table 1),run:Lestaurtinib_02802_R1,Plate:MR029
[13] = compound concentrations:100 nM and 1000 nM (sheet 'Lestaurtinib' of Supplementary Table 1),run:Lestaurtinib_02802_R3,Plate:MR029
[14] = compound concentrations:100 nM and 1000 nM (sheet 'Lestaurtinib' of Supplementary Table 1),run:Lestaurtinib_02896_R1,Plate:MR030
[15] = compound concentrations:100 nM and 1000 nM (sheet 'Lestaurtinib' of Supplementary Table 1),run:Lestaurtinib_02896_R3,Plate:MR030
[16] = compound concentrations:100 nM and 1000 nM (sheet 'Lestaurtinib' of Supplementary Table 1),run:Lestaurtinib_03172_R3,Plate:MR031
[17] = compound concentrations:100 nM and 1000 nM (sheet 'Lestaurtinib' of Supplementary Table 1),run:Lestaurtinib_03252_R1,Plate:MR032
[18] = compound concentrations:100 nM and 1000 nM (sheet 'Lestaurtinib' of Supplementary Table 1),run:Lestaurtinib_03260_R3,Plate:MR033

Q: What does the source list for Lestaurtinib?
A: potency estimated from few doses (SYK; [1]): 393 nM; potency estimated from few doses (SYK; compound concentrations:100 nM and 1000 nM (sheet 'Lestaurtinib' of Supplementary Table 1),run:Lestaurtinib_02748_R2,Plate:MR024): 196 nM; potency estimated from few doses (SYK; [2]): 510 nM; potency estimated from few doses (SYK; [3]): 136 nM; potency estimated from few doses (SYK; [4]): 169 nM; potency estimated from few doses (SYK; [5]): 182 nM; potency estimated from few doses (SYK; [6]): 211 nM; potency estimated from few doses (SYK; [7]): 441 nM; potency estimated from few doses (SYK; [8]): 484 nM; potency estimated from few doses (SYK; [9]): 424 nM; potency estimated from few doses (SYK; [10]): 460 nM; potency estimated from few doses (SYK; compound concentrations:100 nM and 1000 nM (sheet 'Lestaurtinib' of Supplementary Table 1),run:Lestaurtinib_02795_R2,Plate:MR022): 141 nM; potency estimated from few doses (SYK; [11]): 259 nM; potency estimated from few doses (SYK; [12]): 239 nM; potency estimated from few doses (SYK; [13]): 451 nM; potency estimated from few doses (SYK; [14]): 253 nM; potency estimated from few doses (SYK; [15]): 217 nM; potency estimated from few doses (SYK; compound concentrations:100 nM and 1000 nM (sheet 'Lestaurtinib' of Supplementary Table 1),run:Lestaurtinib_03172_R2,Plate:MR031): 595 nM; potency estimated from few doses (SYK; [16]): 400 nM; potency estimated from few doses (SYK; [17]): 149 nM; potency estimated from few doses (SYK; compound concentrations:100 nM and 1000 nM (sheet 'Lestaurtinib' of Supplementary Table 1),run:Lestaurtinib_03252_R2,Plate:MR032): 222 nM; potency estimated from few doses (SYK; compound concentrations:100 nM and 1000 nM (sheet 'Lestaurtinib' of Supplementary Table 1),run:Lestaurtinib_03260_R2,Plate:MR033): 224 nM; potency estimated from few doses (SYK; [18]): 130 nM; potency estimated from few doses (TNK2; compound concentrations:100 nM and 1000 nM (sheet 'Lestaurtinib' of Supplementary Table 1),run:Lestaurtinib_02339_R3,Plate:MR001): 44 nM; potency estimated from few doses (TNK2; compound concentrations:100 nM and 1000 nM (sheet 'Lestaurtinib' of Supplementary Table 1),run:Lestaurtinib_02364_R1,Plate:MR002): 69.8 nM; potency estimated from few doses (TNK2; compound concentrations:100 nM and 1000 nM (sheet 'Lestaurtinib' of Supplementary Table 1),run:Lestaurtinib_02364_R2,Plate:MR002): 56.4 nM; potency estimated from few doses (TNK2; compound concentrations:100 nM and 1000 nM (sheet 'Lestaurtinib' of Supplementary Table 1),run:Lestaurtinib_02364_R3,Plate:MR002): 61.3 nM; potency estimated from few doses (TNK2; compound concentrations:100 nM and 1000 nM (sheet 'Lestaurtinib' of Supplementary Table 1),run:Lestaurtinib_02367_R1,Plate:MR003): 66.6 nM; potency estimated from few doses (TNK2; compound concentrations:100 nM and 1000 nM (sheet 'Lestaurtinib' of Supplementary Table 1),run:Lestaurtinib_02367_R2,Plate:MR003): 52.8 nM; potency estimated from few doses (TNK2; compound concentrations:100 nM and 1000 nM (sheet 'Lestaurtinib' of Supplementary Table 1),run:Lestaurtinib_02381_R1,Plate:MR004): 50 nM; potency estimated from few doses (TNK2; compound concentrations:100 nM and 1000 nM (sheet 'Lestaurtinib' of Supplementary Table 1),run:Lestaurtinib_02381_R2,Plate:MR004): 65.5 nM; potency estimated from few doses (TNK2; compound concentrations:100 nM and 1000 nM (sheet 'Lestaurtinib' of Supplementary Table 1),run:Lestaurtinib_02407_R3,Plate:MR005): 54.4 nM; potency estimated from few doses (TNK2; compound concentrations:100 nM and 1000 nM (sheet 'Lestaurtinib' of Supplementary Table 1),run:Lestaurtinib_02422_R1,Plate:MR006): 44.1 nM; potency estimated from few doses (TNK2; compound concentrations:100 nM and 1000 nM (sheet 'Lestaurtinib' of Supplementary Table 1),run:Lestaurtinib_02422_R3,Plate:MR006): 48 nM; potency estimated from few doses (TNK2; compound concentrations:100 nM and 1000 nM (sheet 'Lestaurtinib' of Supplementary Table 1),run:Lestaurtinib_02437_R3,Plate:MR007): 14.1 nM; potency estimated from few doses (TNK2; compound concentrations:100 nM and 1000 nM (sheet 'Lestaurtinib' of Supplementary Table 1),run:Lestaurtinib_02438_R2,Plate:MR008): 43.2 nM; potency estimated from few doses (TNK2; compound concentrations:100 nM and 1000 nM (sheet 'Lestaurtinib' of Supplementary Table 1),run:Lestaurtinib_02443_R2,Plate:MR009): 44.4 nM; potency estimated from few doses (TNK2; compound concentrations:100 nM and 1000 nM (sheet 'Lestaurtinib' of Supplementary Table 1),run:Lestaurtinib_02443_R3,Plate:MR009): 62 nM; potency estimated from few doses (TNK2; compound concentrations:100 nM and 1000 nM (sheet 'Lestaurtinib' of Supplementary Table 1),run:Lestaurtinib_02473_R1,Plate:MR010): 52.5 nM; potency estimated from few doses (TNK2; compound concentrations:100 nM and 1000 nM (sheet 'Lestaurtinib' of Supplementary Table 1),run:Lestaurtinib_02473_R3,Plate:MR010): 23.2 nM; potency estimated from few doses (TNK2; compound concentrations:100 nM and 1000 nM (sheet 'Lestaurtinib' of Supplementary Table 1),run:Lestaurtinib_02482_R1,Plate:MR011): 54.7 nM; potency estimated from few doses (TNK2; compound concentrations:100 nM and 1000 nM (sheet 'Lestaurtinib' of Supplementary Table 1),run:Lestaurtinib_02482_R2,Plate:MR011): 59.1 nM; potency estimated from few doses (TNK2; compound concentrations:100 nM and 1000 nM (sheet 'Lestaurtinib' of Supplementary Table 1),run:Lestaurtinib_02482_R3,Plate:MR011): 60.1 nM; potency estimated from few doses (TNK2; compound concentrations:100 nM and 1000 nM (sheet 'Lestaurtinib' of Supplementary Table 1),run:Lestaurtinib_02487_R1,Plate:MR012): 51.2 nM; potency estimated from few doses (TNK2; compound concentrations:100 nM and 1000 nM (sheet 'Lestaurtinib' of Supplementary Table 1),run:Lestaurtinib_02487_R3,Plate:MR012): 44.6 nM; potency estimated from few doses (TNK2; compound concentrations:100 nM and 1000 nM (sheet 'Lestaurtinib' of Supplementary Table 1),run:Lestaurtinib_02496_R2,Plate:MR013): 48.4 nM; potency estimated from few doses (TNK2; compound concentrations:100 nM and 1000 nM (sheet 'Lestaurtinib' of Supplementary Table 1),run:Lestaurtinib_02496_R3,Plate:MR013): 38.5 nM; potency estimated from few doses (TNK2; compound concentrations:100 nM and 1000 nM (sheet 'Lestaurtinib' of Supplementary Table 1),run:Lestaurtinib_02566_R1,Plate:MR014): 51.6 nM; potency estimated from few doses (TNK2; compound concentrations:100 nM and 1000 nM (sheet 'Lestaurtinib' of Supplementary Table 1),run:Lestaurtinib_02566_R2,Plate:MR014): 58.8 nM; potency estimated from few doses (TNK2; compound concentrations:100 nM and 1000 nM (sheet 'Lestaurtinib' of Supplementary Table 1),run:Lestaurtinib_02572_R1,Plate:MR015): 37.5 nM; potency estimated from few doses (TNK2; compound concentrations:100 nM and 1000 nM (sheet 'Lestaurtinib' of Supplementary Table 1),run:Lestaurtinib_02572_R2,Plate:MR015): 46.2 nM; potency estimated from few doses (TNK2; compound concentrations:100 nM and 1000 nM (sheet 'Lestaurtinib' of Supplementary Table 1),run:Lestaurtinib_02572_R3,Plate:MR015): 49.3 nM; potency estimated from few doses (TNK2; compound concentrations:100 nM and 1000 nM (sheet 'Lestaurtinib' of Supplementary Table 1),run:Lestaurtinib_02577_R1,Plate:MR016): 55.6 nM; potency estimated from few doses (TNK2; compound concentrations:100 nM and 1000 nM (sheet 'Lestaurtinib' of Supplementary Table 1),run:Lestaurtinib_02577_R2,Plate:MR016): 56.4 nM; potency estimated from few doses (TNK2; compound concentrations:100 nM and 1000 nM (sheet 'Lestaurtinib' of Supplementary Table 1),run:Lestaurtinib_02577_R3,Plate:MR016): 62.6 nM; potency estimated from few doses (TNK2; compound concentrations:100 nM and 1000 nM (sheet 'Lestaurtinib' of Supplementary Table 1),run:Lestaurtinib_02584_R1,Plate:MR017): 56.4 nM; potency estimated from few doses (TNK2; compound concentrations:100 nM and 1000 nM (sheet 'Lestaurtinib' of Supplementary Table 1),run:Lestaurtinib_02584_R2,Plate:MR017): 64.8 nM; potency estimated from few doses (TNK2; compound concentrations:100 nM and 1000 nM (sheet 'Lestaurtinib' of Supplementary Table 1),run:Lestaurtinib_02601_R1,Plate:MR018): 77.3 nM; potency estimated from few doses (TNK2; compound concentrations:100 nM and 1000 nM (sheet 'Lestaurtinib' of Supplementary Table 1),run:Lestaurtinib_02606_R1,Plate:MR019): 55.6 nM; potency estimated from few doses (TNK2; compound concentrations:100 nM and 1000 nM (sheet 'Lestaurtinib' of Supplementary Table 1),run:Lestaurtinib_02606_R3,Plate:MR019): 54.4 nM; potency estimated from few doses (TNK2; compound concentrations:100 nM and 1000 nM (sheet 'Lestaurtinib' of Supplementary Table 1),run:Lestaurtinib_02624_R2,Plate:MR020): 52.3 nM; potency estimated from few doses (TNK2; compound concentrations:100 nM and 1000 nM (sheet 'Lestaurtinib' of Supplementary Table 1),run:Lestaurtinib_02724_R2,Plate:MR021): 56.1 nM; potency estimated from few doses (TNK2; compound concentrations:100 nM and 1000 nM (sheet 'Lestaurtinib' of Supplementary Table 1),run:Lestaurtinib_02741_R2,Plate:MR023): 224 nM; potency estimated from few doses (TNK2; [1]): 38.5 nM; potency estimated from few doses (TNK2; compound concentrations:100 nM and 1000 nM (sheet 'Lestaurtinib' of Supplementary Table 1),run:Lestaurtinib_02748_R3,Plate:MR024): 52.3 nM; potency estimated from few doses (TNK2; [2]): 57.7 nM; potency estimated from few doses (TNK2; [3]): 46.1 nM; potency estimated from few doses (TNK2; [4]): 115 nM; potency estimated from few doses (TNK2; [5]): 75.6 nM; potency estimated from few doses (TNK2; [6]): 51.8 nM; potency estimated from few doses (TNK2; compound concentrations:100 nM and 1000 nM (sheet 'Lestaurtinib' of Supplementary Table 1),run:Lestaurtinib_02766_R2,Plate:MR027): 15.7 nM; potency estimated from few doses (TNK2; [7]): 41.6 nM; potency estimated from few doses (TNK2; [8]): 60 nM; potency estimated from few doses (TNK2; [9]): 56.1 nM; potency estimated from few doses (TNK2; [10]): 49.4 nM; potency estimated from few doses (TNK2; [11]): 160 nM; potency estimated from few doses (TNK2; [12]): 71.2 nM; potency estimated from few doses (TNK2; [13]): 9.76 nM; potency estimated from few doses (TNK2; [14]): 61.8 nM; potency estimated from few doses (TNK2; [15]): 53.9 nM; potency estimated from few doses (TNK2; compound concentrations:100 nM and 1000 nM (sheet 'Lestaurtinib' of Supplementary Table 1),run:Lestaurtinib_03172_R1,Plate:MR031): 45.6 nM; potency estimated from few doses (TNK2; [16]): 48.7 nM; potency estimated from few doses (TNK2; [17]): 75.4 nM; potency estimated from few doses (TNK2; compound concentrations:100 nM and 1000 nM (sheet 'Lestaurtinib' of Supplementary Table 1),run:Lestaurtinib_03260_R1,Plate:MR033): 115 nM; potency estimated from few doses (TNK2; [18]): 59.2 nM

Reference: article PMC11062922 (Nature Chemical Biology, 2023)
